# Assay results published in PMC4336329 (PLoS ONE, 2015).
# About 14,000 (4.5%) of roughly 310,000 compounds showed an effect of 50% or more. The effect is printed as a negative number. The list comes from a sample in which strong results are over-represented; it also holds similar structures and randomly drawn compounds.
# Target: human ether-à-go-go-related gene (hERG) potassium channel (human, UniProt Q12809)
# Assay: primary screen, population patch clamp on CHO cells stably expressing hERG; higher = less effect of the substance
# 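Note: peak tail current of the secondary pulse compared with the same well before compound.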
# Sequence of human ether-à-go-go-related gene (hERG) potassium channel (Q12809 whole entry, looked up): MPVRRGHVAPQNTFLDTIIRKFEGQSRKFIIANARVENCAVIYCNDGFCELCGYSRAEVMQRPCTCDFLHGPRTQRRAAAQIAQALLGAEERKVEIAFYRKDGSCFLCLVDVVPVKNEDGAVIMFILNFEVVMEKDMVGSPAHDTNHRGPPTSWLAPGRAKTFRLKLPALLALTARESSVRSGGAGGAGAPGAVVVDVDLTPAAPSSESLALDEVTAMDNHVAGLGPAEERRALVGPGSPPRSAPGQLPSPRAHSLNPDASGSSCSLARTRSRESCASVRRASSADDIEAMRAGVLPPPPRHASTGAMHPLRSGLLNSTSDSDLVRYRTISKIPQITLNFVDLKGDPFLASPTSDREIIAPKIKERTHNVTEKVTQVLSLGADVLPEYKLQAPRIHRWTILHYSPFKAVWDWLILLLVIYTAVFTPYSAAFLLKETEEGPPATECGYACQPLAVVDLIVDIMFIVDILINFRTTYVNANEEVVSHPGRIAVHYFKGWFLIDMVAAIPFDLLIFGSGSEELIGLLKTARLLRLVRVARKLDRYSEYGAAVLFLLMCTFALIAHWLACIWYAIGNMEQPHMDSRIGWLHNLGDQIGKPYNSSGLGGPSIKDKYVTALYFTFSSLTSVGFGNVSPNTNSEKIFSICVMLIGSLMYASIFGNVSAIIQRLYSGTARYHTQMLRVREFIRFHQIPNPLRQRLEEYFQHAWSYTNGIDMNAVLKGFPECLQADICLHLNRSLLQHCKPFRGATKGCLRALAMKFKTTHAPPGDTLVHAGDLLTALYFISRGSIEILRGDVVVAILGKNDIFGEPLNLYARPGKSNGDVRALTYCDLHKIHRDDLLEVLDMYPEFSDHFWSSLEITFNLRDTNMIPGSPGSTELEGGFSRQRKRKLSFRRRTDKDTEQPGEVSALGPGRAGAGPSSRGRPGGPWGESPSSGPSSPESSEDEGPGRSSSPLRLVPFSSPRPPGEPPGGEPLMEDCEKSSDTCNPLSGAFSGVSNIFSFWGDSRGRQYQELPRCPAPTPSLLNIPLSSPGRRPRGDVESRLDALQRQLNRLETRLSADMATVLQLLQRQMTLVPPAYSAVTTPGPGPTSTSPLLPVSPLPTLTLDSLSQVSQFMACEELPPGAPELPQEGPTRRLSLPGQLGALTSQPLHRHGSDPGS
row,Structure (SMILES),"hERG current change (%, negative = inhibition) at 10uM"
1,COc1ccc(N2CCN(CC(O)COCCOc3ccc(Br)cc3)CC2)cc1.Cl (stereo not shown),-69.1%
2,Cc1cc(C)n(-c2nc3c(c(=O)[nH]c(=O)n3C)n2C)n1,10.1%
3,CCN(CC)CCc1nc(-c2ccccc2)no1.O=C(O)CC(O)(CC(=O)O)C(=O)O,-10.6%
4,COc1ccc(CCC(=O)NCCOc2ccc(Cl)cc2)cc1,-7.98%
5,O=C(CNC(=O)c1ccco1)N/N=C/c1ccc(O)c([N+](=O)[O-])c1,29.1%
6,CCOC(=O)c1c(NC(=O)CCS(=O)(=O)c2ccccc2)sc2c1CCN(C(C)C)C2.Cl,-72.4%
7,Cc1ccc2c(c1)nnn2C1CCN(C(=O)Nc2ccccc2C)CC1,-22.6%
8,CCN(CC(=O)NCc1cccs1)C(=O)c1cccc(S(=O)(=O)N2CCc3ccccc32)c1,-71.3%
9,O=S(=O)(N1CCCCC1)N1CCN(c2cc(Cl)ccc2Cl)CC1,15.2%
10,O=C(N/C(=C\c1ccccc1Cl)C(=O)N1CCOCC1)c1ccc([N+](=O)[O-])cc1,-66%
11,OCCC1CN(Cc2ccccc2-c2ccco2)CCN1C1CCCC1 (stereo not shown),-63.8%
12,CC(C)NC(=O)CN1C(=O)NC(CCc2ccccc2)C1=O (stereo not shown),5.75%
13,CCc1ccc(CN2CCC(n3nccc3NC(=O)c3ccccc3)CC2)o1,-36%
14,CCCCc1cc(=O)oc2cc(OCC(=O)NCCN3CCOCC3)c(Cl)cc12,1.96%
15,O=C(Nc1c2c(nn1-c1cccc(Cl)c1)CS(=O)(=O)C2)c1ccco1,-37.9%
16,CC(C)CC(=O)N/N=C/c1c(N)n(C)c(=O)n(C)c1=O,21.7%
17,Br.CCCCCCC1CC(CSC(=N)N)OC1=O (stereo not shown),-52.1%
18,Cc1occc1-c1nnc(SCC(=O)N2CCN(c3ccccc3F)CC2)n1C,4.99%
19,O=C(c1cc(Cl)cc(Cl)c1)N1CCC(=O)N(C(COCc2ccccc2)Cc2ccccc2)CC1 (stereo not shown),-10%
20,CCOC(=O)[C@H]1[C@H]2COc3ccc(C)cc3[C@@H]2N2C(=O)CN(CC3CCCO3)C(=O)[C@@]12C (stereo partly shown),7.72%
21,Cc1ccc(C(=O)Nc2nnc(SCC(=O)N3CCCc4ccccc43)s2)cc1,7.27%
22,COc1cc(NC(=O)CSc2nnc3ccc(-c4cccnc4)nn23)cc(OC)c1,-9.05%

row,Structure (SMILES),"hERG current change (%, negative = inhibition) at 10uM"
1,Cc1cccc2[nH]c3c(N4CCN(C(=O)c5ccco5)CC4)ncnc3c12,-27%
2,COc1cccc(/C=N/NC(=O)CCNc2n[nH]c(=O)[nH]c2=O)c1OC,15.9%
3,O=C(O)c1cc(C2CC2)nn1-c1ccccc1,17.5%
4,CCN1CCN(c2nc(N)c([N+](=O)[O-])c(Nc3ccc(C)cc3)n2)CC1,-68.9%
5,O=C1NC(=O)C(CCc2ccncc2)(C2CCCCC2)C(=O)N1,5.77%
6,CC(Oc1ccc2c(-c3ccccc3)cc(=O)oc2c1)C(=O)NCc1ccccn1 (stereo not shown),-50.9%
7,CCCc1cc(=O)oc2cc(OC(C)C(=O)NCCCn3ccnc3)ccc12 (stereo not shown),-42.1%
8,CN(C)c1cccc(C(=O)OC(C(=O)Nc2ccc(Cl)cc2C(F)(F)F)c2ccccc2)c1 (stereo not shown),-3.78%
9,Cc1cc(C)c2c(N)c3cccc(C)c3nc2n1,-64.7%
10,Cc1ccccc1OCc1nc2ccccc2c(=O)n1/N=C/c1cn[nH]c1-c1ccc(Br)cc1,15.8%
11,Cc1cc(C(=O)NC2CC(C)(C)Cc3c2cnn3-c2ccc(F)cc2)nn1C (stereo not shown),-14.8%
12,Cc1cccnc1NCC(O)COc1ccccc1 (stereo not shown),-37.5%
13,CCOc1ccc(C(=O)CCC(=O)Nc2ncccc2O)cc1,5.51%
14,CCC1CCCCN1C(=S)NC1CCCCC1 (stereo not shown),17.2%
15,CN1CCc2nc(NC(=O)COc3ccc(C#N)cc3)sc2C1,-7.85%
16,COc1ccc(-c2nnc(SCC(=O)NC3CCCCC3)o2)cc1OC,-9.47%
17,COc1ccccc1CCC(=O)N(C)C1CCCN(Cc2ccccc2F)C1 (stereo not shown),-28%
18,CC(C)(C)C(=O)N1CCN(c2ccnc3cc(Cl)ccc23)CC1,-73.9%
19,O=C(NCCCN1CCN(Cc2ccccc2Cl)CC1)Nc1ccccc1,-56.8%
20,O=C(NCC(=O)N1CCN(C/C=C/c2ccccc2)CC1)c1ccc(OC(F)F)cc1,-79.5%
21,CC(=O)Nc1cccc(C(=O)OCCCOc2ccc(F)cc2)c1,18.8%
22,CC(NC(=O)c1ccc(OC2CCN(Cc3ccccn3)CC2)cc1)c1ccccc1 (stereo not shown),-20.3%

row,Structure (SMILES),"hERG current change (%, negative = inhibition) at 10uM"
1,COc1ccc(C(=O)NCCC2=CCCCC2)cc1,-9.79%
2,C=CCNc1nc2c(c(=O)[nH]c(=O)n2C)n1CCCc1ccccc1,-4.44%
3,O=C(NCc1ccc2c(c1)OCO2)c1cc(-c2ccccn2)nc2ccccc12,4.41%
4,CCc1ccc(OCC(O)CN2CCCC2)cc1.Cl (stereo not shown),-13.8%
5,Cc1ccccc1C(=O)N1CCC(C(=O)N2CCN(c3ncccn3)CC2)CC1,7.94%
6,CCCc1ccc(-c2cc(C(=O)N/N=C/c3ccc([N+](=O)[O-])o3)c3ccccc3n2)cc1,-1.61%
7,COc1ccc(CCNC(=O)c2cc(-c3ccc4c(c3)OCO4)on2)cc1OC,-4.11%
8,COc1ccc(N2CCN(C(=O)CSc3nc4c(c(=O)n(C)c(=O)n4C)n3C(C)C)CC2)cc1,-50.2%
9,CC(=O)c1cccc(Nc2cc(C)nc3c(C)cc(C)cc23)c1.Cl,-56.1%
10,O=C(C1CCC(=O)N1Cc1ccccc1Cl)N1CCC2(CC1)OCCO2 (stereo not shown),-29.7%
11,CCN(CC)CCN(C(=O)c1cc2ccccc2cc1OC)c1nc2ccc(F)cc2s1.Cl,-11.8%
12,Cc1ccc(-c2csc3nnc(SCC(=O)Nc4nsc(-c5ccccc5)n4)n23)cc1,-62.9%
13,COc1ccc(CN2CCN(c3ncccn3)CC2)c(C)c1C,-35.9%
14,COc1cc(CN(C)Cc2cc(=O)oc3cc(C)c(Cl)cc23)ccc1OC(F)F,12%
15,O=C1CCCc2ccccc2N1Cc1cccc(Cl)c1,-16.3%
16,COc1ccc(CNC(=O)C2CCN(C(=O)Cc3ccccc3)CC2)cc1,-13.5%
17,Cc1cc(C(C)(C)C)n2nc(C)c(-c3ccccc3)c2n1,13.9%
18,CC1CCN(CC(CS(=O)(=O)c2ccc([N+](=O)[O-])cc2)N2CCC(C)CC2)CC1 (stereo not shown),-62.1%
19,COc1ccc(CCNC(=O)C2CCCN(c3ncnc4c3nc3n4CCCCC3)C2)c(OC)c1 (stereo not shown),-42.8%
20,O=C(CCN1C(=O)/C(=C/c2cccc(Br)c2)SC1=S)NNC(=O)c1cccnc1,6.24%
21,Cn1c(=O)n(C)c2cc([N+](=O)[O-])c(N3CCN(C(=O)C(C)(C)C)CC3)cc21,-8.56%
22,Cc1cc(C)cc(N2CCCn3c2nc2c3c(=O)[nH]c(=O)n2C)c1,13.6%

row,Structure (SMILES),"hERG current change (%, negative = inhibition) at 10uM"
1,N#C/C(=C/c1ccc(N2CCCC2)c([N+](=O)[O-])c1)c1nc2ccccc2[nH]1,-3.43%
2,C=CCSc1nc(N)cc(=O)[nH]1,0.914%
3,Cc1cc(NC(=O)CSc2nc(CC(C)(C)C)nc3c2c(=O)n(C)c(=O)n3C)no1,4.05%
4,O=C(Nc1ccc(Cl)cc1)N1CCN(Cc2ccc3c(c2)OCO3)CC1,-27.6%
5,O=c1cc(N2CCN(c3ccccc3)CC2)[nH]c(=O)n1Cc1ccc(F)cc1,-25.9%
6,CN(C)CCCNc1oc(-c2ccccc2Cl)nc1S(=O)(=O)c1ccccc1,-43.3%
7,O=CN1CCN(C(=O)c2cccc([N+](=O)[O-])c2)CC1,-4.11%
8,CC1(C)CC(=O)c2cnc(NC(=O)C3CCCC3)nc2C1,-12.6%
9,O=C(NCc1ccccc1)c1cc(-c2ccncc2)nc2ccccc12,-34%
10,N#C/C(=C\c1cccc(OCC(=O)O)c1)c1nc2ccccc2[nH]1,19.6%
11,COc1ccc(N2CCN(CCCNC(=O)CCCn3c(=O)[nH]c4ccsc4c3=O)CC2)cc1,-9.7%
12,O=C1C=C(c2ccccc2)C[C@H](c2cccs2)[C@H]1n1cnc([N+](=O)[O-])c1,-18.8%
13,CC(C)Cc1nnc(NC(=O)CCC(=O)N2CCN(c3ccc([N+](=O)[O-])cc3)CC2)s1,-72.3%
14,CCc1cc2c(cc3c(=O)n(CC(=O)NCCCN(CC)CC)nc(CC)n32)s1,-34.9%
15,COCCCn1cc(C(=O)c2ccccc2OCC(=O)Nc2cccc(F)c2)cc(C#N)c1=O,-35.9%
16,COc1cc(-c2noc(CCCC(=O)NCc3ccco3)n2)cc(OC)c1OC,-12.1%
17,COc1ccc(-c2nsc3c(N4CCN(C(=O)c5ccco5)CC4)ncnc23)cc1,10.9%
18,O=C(NCc1ccc(Cl)cc1)c1ccc(NC(=O)C2CCCO2)cc1 (stereo not shown),13.2%
19,COc1ccc(-c2ccc(SCC(=O)N3c4ccccc4CC3C)nn2)cc1OC (stereo not shown),-4.75%
20,O=C(NCCN1CCOCC1)c1ccc(CSCc2cccc(Cl)c2)o1,-43.7%
21,O=C(NC1CCN(Cc2ccccc2)CC1)C1COc2ccccc2O1 (stereo not shown),-57.5%
22,O=C1C2CCCCN2C(=O)N1CCN1CCN(c2ccc([N+](=O)[O-])cc2)CC1 (stereo not shown),-71.5%
